The structures appear in SMILES notation. Unmarked numbers belong to inactive results. Activity calls are given as the source filed them. Calls follow the shape of the full dose curve. Residues, ends and D or L forms follow the SMILES beside them.
% is scaled to controls: 0 for no effect and ±100 for the full control effect.

Acetylcholinesterase (Homo sapiens), sequence (P22303 whole entry, looked up): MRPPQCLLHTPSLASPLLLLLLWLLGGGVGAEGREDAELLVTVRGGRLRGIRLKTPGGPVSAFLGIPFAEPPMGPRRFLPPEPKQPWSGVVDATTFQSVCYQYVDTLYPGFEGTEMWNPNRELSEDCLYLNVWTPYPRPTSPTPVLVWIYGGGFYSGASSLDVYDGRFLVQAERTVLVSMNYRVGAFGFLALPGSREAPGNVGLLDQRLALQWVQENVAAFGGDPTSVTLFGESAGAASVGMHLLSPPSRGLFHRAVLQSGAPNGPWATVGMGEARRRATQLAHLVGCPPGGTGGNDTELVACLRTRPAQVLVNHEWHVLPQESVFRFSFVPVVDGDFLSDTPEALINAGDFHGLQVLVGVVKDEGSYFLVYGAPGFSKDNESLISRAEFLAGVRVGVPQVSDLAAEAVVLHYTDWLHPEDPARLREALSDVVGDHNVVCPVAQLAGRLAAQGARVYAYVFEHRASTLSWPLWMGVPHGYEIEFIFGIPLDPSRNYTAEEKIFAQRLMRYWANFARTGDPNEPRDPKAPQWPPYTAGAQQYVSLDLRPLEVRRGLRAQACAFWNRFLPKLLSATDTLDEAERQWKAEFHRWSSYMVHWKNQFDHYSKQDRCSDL

In the test the target is Acetylcholinesterase (Homo sapiens) (UniProt P22303). In words: Acetylcholinesterase (AChE) small molecule antagonists: enzyme-based qHTS assay (AID 1347397). Also: nearly all actives have a fitted effect of over 55% in size. The settings on record: Potency: AChE enzyme activity inhibition; outcome: AChE enzyme activity inhibition; series mostly up to 115 µM; activity change, negative = inhibition: at the top concentration. An excerpt:
National Center for Advancing Translational Sciences [NCATS]
Division of Preclinical Innovation [DPI]
U.S. Environmental Protection Agency [EPA]
National Institutes of Environmental Health Sciences [NIEHS]
National Toxicology Program [NTP]
U.S. Food and Drug Administration [FDA]
Acetylcholinesterase (AChE) is the primary cholinesterase in the body that hydrolyzes a key neurotransmitter, acetylcholine. Inhibition of AChE activity can lead to neurotoxicity. The known inhibitors include organophosphorous pesticides (OP), chemical warfare agents, drugs, and various phytochemicals.
An enzyme-based assay with the recombinant human AChE and Amplite Colormetric acetylcholinesterase assay kit (AAT Bioquest, Sunnyvale, CA) was used to evaluate the chemicals in the Tox21 10K library that inhibit AChE activity. The assay uses 5, 5-dithiobis-(2-nitrobenzoic acid) (DTNB) to quantify the thiocholine produced from the hydrolysis of acetylthiocholine by AChE.
Tox21 Assay Protocol Summary:
For the enzyme-based AChE assay, recombinant human AChE (50 mU/mL) in 4 uL/well was dispensed into black, clear-bottom 1536-well plates using a Multidrop Combi dispenser (Thermo Scientific, MA). Then, 23 nL of compound or DMSO (vehicle control) was transferred into the assay plates by a Pintool Station (Wako Automation, CA). The plates were incubated for 30 min at room temperature, followed by the addition of 4 uL of colorimetric detection cocktail solution (DTNB, acetylthiocholine) into each well using a Flying Reagent Dispenser (Beckman Coulter, CA) and then 10 min incubation at room temperature.
(In general: In qHTS, concentration-response curves come from the screen itself.)
As for `CC(C)CC=O`, the “activity change, negative = inhibition” value is -0.281%.
On the same count and under the same terms, the figure for `CCc1ccc2c(c1)C(=O)c1ccccc1C2=O` is -0.327%.
As for `Nc1nc(N)nc(-c2ccccc2)n1`, the Potency result was “inactive”.
Still for that read-out and setting: to `CC(C)(C)C1CCC(O)CC1` (stereo not given) belongs “inactive”; to `COc1c(Cl)c(Cl)c(Cl)c(Cl)c1Cl`, “inactive”.
With `CCCCCCCCS(=O)C(C)Cc1ccc2c(c1)OCO2` (stereo not given), the “activity change, negative = inhibition” value is -4.9%.
On the same count and under the same terms, to `CCCCCCCCN(C)C` belongs 0.546%.
Turning to `CCCN(CCC)C(=O)SCC`, the Potency result is “inactive”.
On the same count and under the same terms, the entry for `O=C1OC2(c3ccccc31)c1cc(Br)c(O)c(Br)c1Oc1c2cc(Br)c(O)c1Br` is “inactive”.
In the case of `CO[C@@]1(NC(=O)C(C(=O)O)c2ccc(O)cc2)C(=O)N2C(C(=O)O)=C(CSc3nnnn3C)CO[C@@H]21` (stereo not given in full), the “activity change, negative = inhibition” value is 0.669% [at 53 µM].
Take `COC(=O)OC`: the Potency result is “inactive”.
On to `Nc1ccc(-c2ccc(F)cc2)cc1`, for which the “activity change, negative = inhibition” value is 1.55%.
Still for that read-out and setting: the figure for `C1=Cc2ccccc2C1` is -0.389%.
Turning to `NC(=O)NC1NC(=O)NC1=O` (stereo not given), the Potency result was “inactive”.
Same read-out and setting: the entry for `CCCCCCCCCCC=CC1CC(=O)OC1=O` (stereo not given) is “inactive”; for `c1cc(N(CC2CO2)CC2CO2)ccc1OCC1CO1` (stereo not given) it is “inactive”.
`N[C@@H](CCC(=O)O)C(=O)O`: the “activity change, negative = inhibition” value was -0.199%.
Regarding `CC1(C)NC(=O)NC1=O`, the Potency result was “inactive”.
For `CCCCN(C)C`, the “activity change, negative = inhibition” value was 0.817%.
Regarding `O=C1NCC2(CCN(CCc3ccccc3)CC2)O1`, the “activity change, negative = inhibition” value was 0.211% [at 53 µM].
As to `CO[C@H]1C=CO[C@@]2(C)Oc3c(C)c(O)c4c(O)c(c(/C=N/N5CCN(C)CC5)c(O)c4c3C2=O)NC(=O)/C(C)=C\C=C[C@H](C)[C@H](O)[C@@H](C)[C@@H](O)[C@@H](C)[C@H](OC(C)=O)[C@@H]1C`, the Potency entry was “inactive”.
For `Cc1cc(Cc2ccc(N)c(C)c2)ccc1N`, the Potency entry was “inactive”.
As to `O=C(O)c1ccc[n+]([O-])c1`, the “activity change, negative = inhibition” value was 0.688% [at 53 µM].
On the same count and under the same terms, the figure for `CCC(=O)Nc1cccc(N)c1` is 0.684%; for `CCCCOC(O)CC` (stereo not given) it is 0.516%.
On to `O=C[C@H](O)[C@H](O)[C@H](O)CO`, for which the “activity change, negative = inhibition” value was -0.273%.
Regarding `N[C@@H](Cc1cc(I)c(Oc2cc(I)c(O)c(I)c2)c(I)c1)C(=O)O`, the Potency entry was “inactive”.
Consider `CNS(=O)(=O)Cc1ccc2[nH]cc(CCN(C)C)c2c1`, for which the “activity change, negative = inhibition” value is -2.06% [at 53 µM].
Consider `CC(NN)c1ccccc1` (stereo not given), for which the activity change, negative = inhibition was 0.277% [at 23.6 µM].
Same read-out and setting: the figure for `COc1ccc(C(C)=O)cc1` is 1.27%.
On to `CC(=O)Nc1ccc(CC(=O)O)cc1`, for which the Potency result is “inactive”.
On the same count and under the same terms, the entry for `c1ccc(Nc2cccc3ccccc23)cc1` is “inactive”.
As for `CC(=O)Nc1ccc(OCC(O)CNC(C)C)cc1` (stereo not given), the “activity change, negative = inhibition” value is -0.277% [at 53 µM].
As to `Cc1cc(CC(=O)O)n(C)c1C(=O)c1ccc(Cl)cc1`, the Potency entry was “inactive”.
The same measure, in the same setting: the entry for `COC(=O)[C@H](Cc1ccccc1)NC(=O)[C@@H](N)CC(=O)O` (H-Asp-Phe-OMe) is “inactive”; for `CC[C@H](c1ccc(O)cc1)[C@@H](CC)c1ccc(O)cc1` it is “inactive”.
`CCC(=O)c1cccc(Cl)c1`: the “activity change, negative = inhibition” value is 0.148%.
Take `COc1cc(C=O)ccc1O`: the Potency result was “inactive”.
As to `COc1cc(/C=C/C(N)=O)cc(OC)c1OC`, the “activity change, negative = inhibition” value was 0.945% [at 53 µM].
As to `CC(C)(C)NC(N)=O`, the “activity change, negative = inhibition” value was -0.634%.

The values above are taken from PubChem BioAssay (Tox21).
